PubChem BioAssay
Values joined by “and” are separate entries in the source; they are usually repeats but may differ in a detail not shown here. Equal entries are not always repeated. Values without a mark were called inactive. No rule for the calls is given here.

The compounds below were run on Aerobactin synthetase IucA (Klebsiella pneumoniae hvKP1) (assay: Biochemical IucA enzyme inhibition primary screen of the Spectrum library (AID 1346200;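 also: 100% = wells without compound and 0% = wells lacking enzyme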)). Details: malachite green pyrophosphate, A620, at 8 µM, active compounds read low.
N=c1ccn2c(n1)O[C@@H]1C2O[C@H](CO)[C@H]1O (some centres undefined) was tested, and the activity remaining was 105%.
With CC1(C)Oc2ccc3ccc(=O)oc3c2CC1O (centres undefined) the activity remaining was 88.1%.
C1CCN2C[C@@H]3C[C@H](CN4CCCC[C@@H]34)[C@H]2C1 was tested, and the activity remaining was 106% and 89.3%.
In the case of CCCC(=O)Nc1ccc(OCC(O)CNC(C)C)c(C(C)=O)c1 (centres undefined), the activity remaining is reported as 120%.
Work on CC1(C)CC[C@]2(C)CC[C@]3(C)C(=CCC4[C@@]5(C)CC[C@H](O)C(C)(C)C5CC[C@]43C)C2C1 (some centres undefined) yielded an activity remaining of 121%.
CN(C/C=C/C#CC(C)(C)C)Cc1cccc2ccccc12 gave an activity remaining of 114%.
Compound CCCCC(=O)O[C@]1(C(=O)CO)CCC2C3CCC4=CC(=O)CC[C@]4(C)C3[C@@H](O)C[C@@]21C (some centres undefined) has an activity remaining of 111%.
Clc1ccc(C(Cn2ccnc2)OCc2ccsc2Cl)c(Cl)c1 (centres undefined) showed an activity remaining of 109%.
With CC1(C)CC2C1CCC1(C)OC1CCC2(C)O (centres undefined) the activity remaining was 120%.
CC(C)c1c(O)ccc2c1CCC1[C@@](C)(CO)CCC[C@]21C (some centres undefined) gave an activity remaining of 101%.
In the case of NC1(C(=O)O)CCCC1, the activity remaining is reported as 117%.
Work on Nc1c2ccccc2nc2ccccc12 yielded an activity remaining of 118%.
For OC[C@H]1O[C@@H](O[C@H]2[C@H](O)[C@@H](O)[C@@H](O)O[C@@H]2CO)[C@H](O)[C@@H](O)[C@@H]1O, the activity remaining was 107%.
For N[C@@H]1[C@@H](O)[C@H](O)[C@@H](CO)O[C@H]1O, the activity remaining was 80.8%.
Cc1c(NC(=O)c2cccnc2)c(=O)n(-c2ccccc2)n1C gave an activity remaining of 85.4%.
Compound COc1cc2c(cc1-c1coc3c4c(c(OC)cc3c1=O)OC(C)(C)C=C4)OCO2 has an activity remaining of 110%.
NS(=O)(=O)c1cc2c(cc1C(F)(F)F)NC(Cc1ccccc1)NS2(=O)=O (centres undefined) gave an activity remaining of 98.7%.
CC(=O)O[C@]1(C(C)=O)CCC2C3C=C(Cl)C4=CC(=O)CC[C@]4(C)C3CC[C@@]21C (some centres undefined) was tested, and the activity remaining was 130%.
For CCCCCCCCCCCCCCC(C(=O)O)C(O)(CC(=O)OC)C(=O)O (centres undefined), the activity remaining was 128%.
C[C@@H]1CC2C3C[C@H](F)C4=CC(=O)C=C[C@]4(C)[C@@]3(F)[C@@H](O)C[C@]2(C)[C@@]1(O)C(=O)CO (some centres undefined) was tested, and the activity remaining was 113%.
With CC1=C(/C=C/C(C)=C/C=C/C(C)=C/C=C/C=C(C)/C=C/C=C(C)/C=C/C(=O)[C@]2(C)C[C@@H](O)CC2(C)C)C(C)(C)C[C@H](O)C1 the activity remaining was 108%.
In the case of COc1ccc(-c2cc(=O)c3c(O)cc(O)c(-c4cc(-c5cc(=O)c6c(O)cc(O)cc6o5)ccc4OC)c3o2)cc1, the activity remaining is reported as 117%.
CC(=O)O[C@@H]1CC2C(C)(C)C(=O)C=C[C@]2(C)C2CC[C@@]3(C)[C@H](c4ccoc4)OC(=O)[C@H]4O[C@]43[C@@]21C (some centres undefined) gave an activity remaining of 104%.
With O=c1c(O)c(-c2ccc(O)cc2)oc2ccccc12 the activity remaining was 104%.
COc1ccc2c(C)cc(=O)oc2c1 was tested, and the activity remaining was 92.2%.
CN1CCC(OC(c2ccccc2)c2ccccc2)CC1 showed an activity remaining of 108%.
Oc1ccc2c(c1)OCC1c3cc4c(cc3OC21)OCO4 (centres undefined) was tested, and the activity remaining was 87.4%.
Compound CC1(C)S[C@@H]2[C@H](NC(=O)Cc3ccccc3)C(=O)N2[C@H]1C(=O)O has an activity remaining of 111%.
COc1cc(N)c(Cl)cc1C(=O)NC1CCN(Cc2ccccc2)CC1 showed an activity remaining of 119%.
CN(C)/N=N/c1nc[nH]c1C(N)=O gave an activity remaining of 107%.
Work on NC(N)=Nc1nc(CSCC/C(N)=N\S(N)(=O)=O)cs1 yielded an activity remaining of 113%.
For C=CC1=C(C(=O)O)N2C(=O)[C@@H](NC(=O)/C(=N\O)c3csc(N)n3)[C@H]2SC1 (stereo in doubt), the activity remaining was 103%.
For COc1c2ccoc2cc2oc(C)cc(=O)c12, the activity remaining was 108%.
With CO[C@H]1O[C@H](CO)C(O[C@@H]2OC(C(=O)O)[C@@H](O[C@H]3O[C@H](COS(=O)(=O)O)C(O[C@@H]4OC(C(=O)O)[C@@H](O[C@H]5O[C@H](CO)C(O[C@@H]6OC(C(=O)O)[C@@H](O[C@H]7O[C@H](COS(=O)(=O)O)C(O[C@@H]8OC(C(=O)O)=C[C@H](O)C8OS(=O)(=O)O)[C@H](O)[C@H]7NC(C)=O)[C@H](O)[C@H]6O)[C@H](O)[C@H]5NC(C)=O)[C@H](O)[C@H]4O)[C@H](O)[C@H]3NC(C)=O)[C@H](O)[C@H]2O)[C@H](O)[C@H]1NC(C)=O (some centres undefined) the activity remaining was 92.9%.
